# Screens from PubChem.
# Shiga toxin inh: inhibitors of Shiga toxin in Vero cells; Vero cells, Shiga toxin protein synthesis inhibition reporter; inhibition, % at 38.7 µM; 9.2% of 290,000 active; AID 2315; in the data active means inhibition mostly above about 28%, no sharp cut-off; inactive means mostly below about 43%; further: 0% is about no effect
# Pf growth 96h: P. falciparum growth inhibition at 96 hour, primary screen for plastid delayed-death inhibitors. P. falciparum luciferase reporter growth, 96 h. Potency, µM (doses to about 28.7 µM), inactives show top-dose activity change, negative = inhibition, actives largely listed as inhibitors. 6.9% of 320,000 active. AID 504834; further: potency means the concentration at half of the fitted maximal effect; on the % scale 0 is the no-effect control and ±100 the full control effect
#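 Luminescence readout: decreased luciferase signal marks inhibited growth of reporter-expressing P. falciparum in infected red cells (2% hematocrit, 0.05% parasitemia final), exposed to compound two generations (96 h, 37 C, 5% CO2).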
# Cycloheximide cs: counter-screen hit for Shiga toxin inhibitors, cycloheximide; 12% of 300,000 active; cell reporter, cycloheximide protein synthesis inhibition counterscreen; max response, %; in the data active means max response mostly above about 13%, no sharp cut-off; inactive means mostly below about 14%; further: read at 38.3 µM for the half of the compounds with a filed dose; 0% is about no effect
# Pf growth 48h: inhibits P. falciparum growth in the first generation, 48 h; P. falciparum luciferase growth in erythrocytes, 48 h; Potency, µM (series often up to 28.7 µM), inactives show at the top dose activity change, negative = inhibition, most hits filed as inhibitors; 5.9% of 310,000 active; further: potency means the concentration at half of the fitted maximal effect; on the % scale 0 is the no-effect control and ±100 the full control effect
#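 Read-out is firefly luciferase luminescence from an integrated reporter in P. falciparum, so falling signal marks reduced parasite growth. Infected erythrocytes were at 2% hematocrit and 0.1% parasitemia (final) in Albumax-supplemented RPMI 1640.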
# HCMV antiviral: blocks human cytomegalovirus replication. HFF cells, HCMV-luciferase reporter, 72 h; stronger effect = lower value. activity change, negative = inhibition, % at 57.5 µM. 4.5% of 410,000 active. AID 1259415; in the data active means activity change below about -60%; inconclusive means no clear call, values can overlap the other calls; inactive means above about -39%; further: on the % scale 0 is the no-effect control and ±100 the full control effect
#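 After 16 h attachment at 37C, HFF cells received test compound and HCMV-luciferase (1 PFU/cell); reporter luminescence read 72 h later, data normalized against buffer-only and known inhibitor Salinomycin.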
# Starred values were filed as active, the others as inactive; i = inactive; ? = inconclusive; / = not tested or not shown. Most compounds without a hit are left out; they make up all but 20% or so of the library. Unless noted, the call rests on the fitted dose curve; in most records, active means well fitted inhibition curve with a large enough effect; inconclusive means small, poorly fitted or top-dose-only effect, or another doubt; inactive means no such curve, though single readings can be large or run the other way.
SMILES,Shiga toxin inh,Pf growth 96h,Cycloheximide cs,Pf growth 48h,HCMV antiviral
Cc1cc(/C=C(\C#N)C(=O)NCC2CCCO2)c(C)n1-c1ccc(Cl)cc1 (stereo not given),65*,10µM*,26*,10µM*,83
CC(=O)/C=C/n1c(=S)oc2ccccc21,35,-81%,32*,?,-100*
COc1ccc(/C=C/C(=O)Nc2cc(C)nn2-c2nc3ccccc3n2Cc2cccc([N+](=O)[O-])c2)cc1,18,9.3µM*,5,?,23
CCC1(O)C(=O)OCc2c1cc1n(c2=O)Cc2cc3c(N)cccc3nc2-1 (stereo not given),/,/,/,/,-98*
CC(C)(C)C(=O)OC/C(N)=N/OC(=O)c1ccc(Cl)cc1,58,?,24*,?,-4
CCC(OC(=O)c1cc2sccc2n1C)C(=O)NCc1ccco1 (stereo not given),35,-7%,-2,14%,-21
O=C(COC(=O)CCc1ccc(S(=O)(=O)N2CCOCC2)cc1)Nc1ccccc1[N+](=O)[O-],/,/,/,/,5
Oc1cccc(/C=N/Nc2cccc3cccnc23)c1,123*,224%,44*,-22%,15
CC1(C)CC(=O)C2=C(C1)Nc1ccccc1NC2,139*,-7%,44*,-2%,8
Cc1cc(Br)cc(/C=N/NC(=O)c2ccc3c(c2)OCO3)c1O,26*,13µM*,17*,13µM*,-103*
C[C@@H]1C=CC(=O)O[C@@H]1c1ccc(C(F)(F)F)cc1,3,2.3µM*,-3,?,/
CCOC(=O)c1noc2ncnc(N3CCC(C)CC3)c12,/,/,/,/,-10
Nc1c(N(CCC2=CCCCC2)C(=O)c2ccc([N+](=O)[O-])o2)c(=O)[nH]c(=O)n1Cc1ccccc1,/,?,/,10µM*,?
NC(=O)c1c(NC(=O)C(=O)N2CCOCC2)sc2c1CCCC2,9,6%,6,?,-12
COc1ccc(NC(=O)COc2ccccc2Cc2ccccc2)cc1S(N)(=O)=O,-8,?,-3,?,-73*
O=C(N/N=C/c1cccs1)c1n[nH]c2c1CCCC2,-21,47%,6,14%,-85*
CN1C(C)(C)CC(=NOC(=O)c2ccccc2)CC1(C)C,-7,10µM*,-3,-20%,36
CCN1CCN(C(=O)C2CCCN(c3ncnc4c3nc3n4CCCCC3)C2)CC1 (stereo not given),16,10µM*,-1,?,-21
Cc1nc(N2CCOCC2)c2c(C(=O)N3CCN(c4cccc(C)c4C)CC3)c(C)oc2n1,/,/,/,/,-28
O=C(Nc1cccc(C(=O)Nc2ccc(Br)cc2)c1)c1ccccc1,25,40%,16*,11%,49
O=C(NNc1c2ccccc2nc2ccccc12)C12CC3CC(CC(C3)C1)C2,10,13µM*,-1,?,-32
O=C(COC(=O)CNC(=O)c1ccco1)Nc1ncc(Cl)cc1Cl,/,-12%,/,1%,-100*
COc1ccccc1Cn1cc(C(=O)c2ccc(C)cc2)c(=O)c2cc(F)cc(F)c21,/,/,/,/,10
Cc1ccccc1CSc1nnc(-c2cnccn2)n1C,57*,55%,31*,48%,34
O=C(COC(=O)c1ncc(Cl)c(Cl)c1Cl)NC(=O)c1ccccc1,/,31%,/,33%,-24
SMILES,Shiga toxin inh,Pf growth 96h,Cycloheximide cs,Pf growth 48h,HCMV antiviral
CCc1ccccc1NC(=O)c1cc(-c2cccs2)on1,38,217%,17*,54%,-12
COCCCNC(=O)[C@H](Cc1ccccc1)NC(=O)CC[C@H]1O[C@@H](n2ccc(=O)[nH]c2=O)[C@H](O)[C@@H]1O,/,/,/,/,-6
COC(=O)C1(C(=O)OC)C[C@H](/C=C/c2ccccc2)N(Cc2ccccc2OC)[C@@H]1c1ccccc1,/,/,/,/,-38
O=C(CNc1cc([N+](=O)[O-])ccc1NCCO)Nc1cccc(S(=O)(=O)N2CCCCC2)c1,/,-29%,/,?,-3
CC1(OC(=O)CCc2ccccc2)C(=O)C=C2C=C(c3ccc(C#N)cc3)N(Cc3ccccc3)C=C2C1=O (stereo not given),25,?,0,?,-18
COc1ccc(-n2ncc3c(NCc4ccccn4)ncnc32)cc1,90*,/,50*,136%,61
CCc1cc[n+](C2=C([O-])c3ccccc3C(=O)/C2=N\S(=O)(=O)c2cccs2)cc1,26,?,14,4.1µM*,?
Fc1cccc(Cl)c1CNCc1cccnc1,17,12µM*,-1,11%,-9
CCOc1ccccc1CN1CCCC(C(=O)Nc2cccc(-n3cccn3)c2)C1 (stereo not given),4,30%,-4,?,-31
COc1ccc(S(=O)(=O)NCC(c2ccc(C)cc2)N2CCN(C)CC2)cc1 (stereo not given),/,22%,/,-25%,-12
COc1ccc(C(=O)NCC(c2cccnc2)N2CCc3ccccc32)cc1 (stereo not given),/,/,/,/,-13
Cc1nc(C)c(C(=O)N2CCCC(C(=O)c3ccc(Cl)cc3C)C2)s1 (stereo not given),-8,13µM*,-3,-19%,-16
CC1=C(C(=O)OC(C)C)C(c2ccccc2)NC(=O)N1C (stereo not given),-23,9.3µM*,-2,-4%,-7
Cc1ccc(NC(=O)CC(=O)c2ccccc2)cc1C,101*,38%,34*,69%,21
O=C(c1ccc([N+](=O)[O-])o1)N1CCN(c2nc3c(F)cc(F)cc3s2)CC1,/,0.33µM*,/,1µM*,2
N#Cc1c(-c2ccccc2F)cc(C2CC2)nc1SCC(=O)c1cccs1,-12,?,13*,?,?
CCOc1ccccc1NC(=O)N1CCN(Cc2cc(=O)n3nc(-c4ccc(C)cc4)sc3n2)CC1,/,/,/,/,8
COc1ccccc1N1CCN(c2nc3ccc(C)cc3n3nnnc23)CC1,/,/,/,/,-32
O=C(N/N=C/c1c[nH]c2ccccc12)c1[nH]c2ccc(Br)cc2c1-c1ccccc1,-12,-14%,2,28%,-86*
Cc1ccc(Cl)cc1NC(=O)c1ccccc1OCC(=O)Nc1ccc(Cl)cc1,-7,9.3µM*,-1,?,20
CCOc1ccc(C(=O)NC(C(=O)NCc2cccnc2)C(C)C)cc1 (stereo not given),-7,25%,-4,20%,-20
CNc1oc(/C=C/c2cc(OC)c(OC)c(OC)c2)nc1C#N,6,/,-9,/,164
COc1ccc(-c2[nH]c(-c3ccccc3)nc2SCC(=O)NC2CCCC2)cc1,-16,12µM*,-3,-29%,-22
Cc1ccc(S(=O)(=O)N2C[C@@H]3CCCC[C@@H]3[C@@H](C)[C@H]2c2cn(Cc3ccccc3)c3ncccc23)cc1,/,/,/,/,-86*
COc1cc(C(=O)Nc2ccc3[nH]c(=O)sc3c2)cc(OC)c1OC,/,/,/,/,11
SMILES,Shiga toxin inh,Pf growth 96h,Cycloheximide cs,Pf growth 48h,HCMV antiviral
Cc1ccc2[nH]c(C(=O)O)c(NC(=O)[C@@H]3C[C@@H]3c3ccccc3)c2c1,29,11%,-2,3%,47
CCOc1ccc(NC(=O)CSc2ccc3ccccc3n2)cc1,/,/,/,/,-5
O=C(NCCc1ccccc1)c1ccc(CS(=O)(=O)Cc2ccc(F)cc2)o1,0,?,11,10%,20
O=c1c2ccccc2nc(SCc2ccccc2F)n1C1CCCC1,-1,-10%,-3,12%,-25
COc1ccc(C(C(=O)NC(C)(C)C)N(C(=O)CNC(=O)c2cccs2)c2ccc(C)cc2)cc1OC (stereo not given),1,?,1,?,41
Cc1ccc(C(=O)Oc2oc(-c3ccccc3)nc2C=Nc2ccc(N(C)C)cc2)cc1,130*,96%,78*,162%,-1
Cc1n[nH]c(C)c1S(=O)(=O)Nc1ccc2c(c1)OCCO2,36*,51%,51*,195%,-20
COc1ccccc1-c1noc2nc(OCc3ccc(F)cc3)ccc12,/,/,/,/,15
